The results in this text go back to ChEMBL document CHEMBL2218924, “A broad activity screen in support of a chemogenomic map for kinase signalling research and drug discovery” (Biochem J, 2013).

Assay [1] concerns the target Macrophage colony-stimulating factor 1 receptor (Homo sapiens) (UniProt P07333). To be noted: at 1 µM.
For assay [2] the target is unchanged. To be noted: at 10 µM.
Assay [3] deals with Tyrosine-protein kinase Fyn (Homo sapiens) (UniProt P06241). To be noted: at 1 µM.
For assay [4] the target is unchanged. The note with it: at 10 µM.
The target of assay [5] is T1, Mitogen-activated protein kinase kinase kinase kinase 2 (Homo sapiens) (UniProt Q12851).
T1 sequence (whole entry): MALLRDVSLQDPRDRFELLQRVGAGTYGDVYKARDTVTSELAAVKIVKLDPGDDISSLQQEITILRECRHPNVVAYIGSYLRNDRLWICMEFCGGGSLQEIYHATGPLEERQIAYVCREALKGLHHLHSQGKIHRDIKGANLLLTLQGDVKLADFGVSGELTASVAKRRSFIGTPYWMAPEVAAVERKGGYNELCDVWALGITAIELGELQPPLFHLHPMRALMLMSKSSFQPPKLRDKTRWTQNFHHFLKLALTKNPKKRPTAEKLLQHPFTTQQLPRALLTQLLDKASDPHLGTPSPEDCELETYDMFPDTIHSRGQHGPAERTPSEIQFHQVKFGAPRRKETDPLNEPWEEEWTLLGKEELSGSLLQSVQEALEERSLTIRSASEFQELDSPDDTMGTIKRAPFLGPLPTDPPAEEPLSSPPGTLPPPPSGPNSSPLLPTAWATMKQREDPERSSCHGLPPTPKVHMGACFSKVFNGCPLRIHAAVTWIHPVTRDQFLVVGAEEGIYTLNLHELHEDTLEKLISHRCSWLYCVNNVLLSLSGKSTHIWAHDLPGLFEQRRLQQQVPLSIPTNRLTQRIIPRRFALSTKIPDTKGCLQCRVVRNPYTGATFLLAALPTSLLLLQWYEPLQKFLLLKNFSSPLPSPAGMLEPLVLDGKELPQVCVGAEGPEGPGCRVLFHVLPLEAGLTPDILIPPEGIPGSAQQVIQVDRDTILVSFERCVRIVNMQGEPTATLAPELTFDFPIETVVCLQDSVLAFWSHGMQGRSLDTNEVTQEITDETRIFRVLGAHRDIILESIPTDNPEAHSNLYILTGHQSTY
To be noted: at 1 µM.

Assay [6] has as its target T1, Mitogen-activated protein kinase kinase kinase kinase 2 (Homo sapiens). The note with it: at 10 µM.
The target in assay [7] is G protein-coupled receptor kinase 6 (Homo sapiens) (UniProt P43250). To be noted: at 10 µM.
Assay [8] addresses T2, Rhodopsin kinase GRK7 (Homo sapiens) (UniProt Q8WTQ7).
T2 sequence (whole entry): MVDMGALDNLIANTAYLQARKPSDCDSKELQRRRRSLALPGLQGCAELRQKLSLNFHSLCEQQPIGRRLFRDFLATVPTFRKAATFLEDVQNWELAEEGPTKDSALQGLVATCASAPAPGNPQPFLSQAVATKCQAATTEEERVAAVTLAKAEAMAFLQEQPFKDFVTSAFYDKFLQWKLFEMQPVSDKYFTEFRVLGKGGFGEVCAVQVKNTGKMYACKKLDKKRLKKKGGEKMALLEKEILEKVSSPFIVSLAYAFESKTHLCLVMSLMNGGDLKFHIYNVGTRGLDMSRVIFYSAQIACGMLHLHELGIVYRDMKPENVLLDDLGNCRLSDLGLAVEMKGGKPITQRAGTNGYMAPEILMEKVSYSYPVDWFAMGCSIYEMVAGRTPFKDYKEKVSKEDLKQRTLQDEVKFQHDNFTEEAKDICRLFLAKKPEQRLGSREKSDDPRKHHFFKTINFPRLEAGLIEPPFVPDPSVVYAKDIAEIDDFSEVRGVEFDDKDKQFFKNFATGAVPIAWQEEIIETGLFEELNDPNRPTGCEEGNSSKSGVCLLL
To be noted: at 10 µM.

The target in assay [9] is Glycogen synthase kinase-3 beta (Homo sapiens) (UniProt P49841). The note with it: at 1 µM.
Assay [10] has the same target. To be noted: at 10 µM.
Assay [11] concerns the target Homeodomain-interacting protein kinase 1 (Homo sapiens) (UniProt Q86Z02). To be noted: at 10 µM.
The target in assay [12] is Vascular endothelial growth factor receptor 3 (Homo sapiens) (UniProt P35916). To be noted: at 10 µM.
Assay [13] has as its target G protein-coupled receptor kinase 5 (Homo sapiens) (UniProt P34947). To be noted: at 10 µM.
Assay [14] has as its target G protein-coupled receptor kinase 6 (Homo sapiens) (UniProt P43250). The note with it: at 1 µM.
For assay [15], the target named is T2, Rhodopsin kinase GRK7 (Homo sapiens). To be noted: at 1 µM.
Assay [16] has as its target Glycogen synthase kinase-3 alpha (Homo sapiens) (UniProt P49840). The note with it: at 1 µM.
For assay [17], the target named is G protein-coupled receptor kinase 5 (Homo sapiens) (UniProt P34947). To be noted: at 1 µM.
Assay [18] concerns the target Homeodomain-interacting protein kinase 1 (Homo sapiens) (UniProt Q86Z02). The note with it: at 1 µM.
In assay [19] the target is Homeodomain-interacting protein kinase 2 (Homo sapiens) (UniProt Q9H2X6). The note with it: at 1 µM.
Assay [20] concerns the target Glycogen synthase kinase-3 alpha (Homo sapiens) (UniProt P49840). To be noted: at 10 µM.

Each structure is given as a SMILES string.

Homeodomain-interacting protein kinase 2 (Homo sapiens), sequence (Q9H2X6 whole entry, looked up): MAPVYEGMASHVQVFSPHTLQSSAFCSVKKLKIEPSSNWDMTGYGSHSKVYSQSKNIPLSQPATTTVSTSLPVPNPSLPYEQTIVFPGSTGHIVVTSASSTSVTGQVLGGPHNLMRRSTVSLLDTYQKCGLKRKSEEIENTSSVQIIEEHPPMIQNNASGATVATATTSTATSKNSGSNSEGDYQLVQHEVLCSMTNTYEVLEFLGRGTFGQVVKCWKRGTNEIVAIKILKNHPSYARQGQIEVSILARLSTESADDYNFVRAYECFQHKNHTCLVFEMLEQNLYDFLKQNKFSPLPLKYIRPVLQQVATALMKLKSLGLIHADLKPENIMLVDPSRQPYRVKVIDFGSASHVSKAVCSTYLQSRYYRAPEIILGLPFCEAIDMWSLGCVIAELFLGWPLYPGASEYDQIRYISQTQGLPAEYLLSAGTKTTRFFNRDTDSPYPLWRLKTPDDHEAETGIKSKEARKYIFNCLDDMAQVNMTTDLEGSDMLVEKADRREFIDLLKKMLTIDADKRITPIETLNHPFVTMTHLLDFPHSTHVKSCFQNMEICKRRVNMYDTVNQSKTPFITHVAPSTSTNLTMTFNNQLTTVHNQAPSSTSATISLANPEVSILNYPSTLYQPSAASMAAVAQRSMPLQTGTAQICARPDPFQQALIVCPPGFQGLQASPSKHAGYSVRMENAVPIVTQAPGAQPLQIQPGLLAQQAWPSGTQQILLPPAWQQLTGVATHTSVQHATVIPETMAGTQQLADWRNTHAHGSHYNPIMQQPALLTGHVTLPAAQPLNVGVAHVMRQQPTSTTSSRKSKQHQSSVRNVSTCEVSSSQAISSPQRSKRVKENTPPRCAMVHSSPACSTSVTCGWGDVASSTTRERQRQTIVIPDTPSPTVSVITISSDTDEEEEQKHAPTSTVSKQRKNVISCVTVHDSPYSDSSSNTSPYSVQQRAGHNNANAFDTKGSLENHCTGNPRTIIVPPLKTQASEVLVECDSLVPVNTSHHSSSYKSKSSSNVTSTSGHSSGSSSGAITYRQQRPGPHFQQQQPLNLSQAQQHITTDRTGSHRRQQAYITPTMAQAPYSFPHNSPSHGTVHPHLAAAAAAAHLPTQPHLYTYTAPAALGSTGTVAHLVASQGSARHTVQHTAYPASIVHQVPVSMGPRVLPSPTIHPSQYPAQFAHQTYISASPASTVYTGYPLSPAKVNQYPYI
Glycogen synthase kinase-3 alpha (Homo sapiens), sequence (P49840 2-483 limits assumed): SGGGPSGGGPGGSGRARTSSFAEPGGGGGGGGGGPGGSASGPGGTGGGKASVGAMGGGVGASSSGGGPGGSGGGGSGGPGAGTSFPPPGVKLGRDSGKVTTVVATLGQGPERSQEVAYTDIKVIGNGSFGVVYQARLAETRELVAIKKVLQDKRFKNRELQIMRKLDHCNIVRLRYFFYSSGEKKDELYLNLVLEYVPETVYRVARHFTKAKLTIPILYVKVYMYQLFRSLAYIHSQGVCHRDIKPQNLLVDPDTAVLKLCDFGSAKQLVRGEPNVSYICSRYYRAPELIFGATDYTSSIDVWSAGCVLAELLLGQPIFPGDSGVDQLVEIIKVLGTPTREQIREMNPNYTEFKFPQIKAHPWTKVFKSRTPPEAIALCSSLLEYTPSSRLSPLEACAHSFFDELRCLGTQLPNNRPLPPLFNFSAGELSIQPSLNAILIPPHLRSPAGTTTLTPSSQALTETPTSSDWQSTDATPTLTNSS
Tyrosine-protein kinase Fyn (Homo sapiens), sequence (P06241 2-537 limits assumed): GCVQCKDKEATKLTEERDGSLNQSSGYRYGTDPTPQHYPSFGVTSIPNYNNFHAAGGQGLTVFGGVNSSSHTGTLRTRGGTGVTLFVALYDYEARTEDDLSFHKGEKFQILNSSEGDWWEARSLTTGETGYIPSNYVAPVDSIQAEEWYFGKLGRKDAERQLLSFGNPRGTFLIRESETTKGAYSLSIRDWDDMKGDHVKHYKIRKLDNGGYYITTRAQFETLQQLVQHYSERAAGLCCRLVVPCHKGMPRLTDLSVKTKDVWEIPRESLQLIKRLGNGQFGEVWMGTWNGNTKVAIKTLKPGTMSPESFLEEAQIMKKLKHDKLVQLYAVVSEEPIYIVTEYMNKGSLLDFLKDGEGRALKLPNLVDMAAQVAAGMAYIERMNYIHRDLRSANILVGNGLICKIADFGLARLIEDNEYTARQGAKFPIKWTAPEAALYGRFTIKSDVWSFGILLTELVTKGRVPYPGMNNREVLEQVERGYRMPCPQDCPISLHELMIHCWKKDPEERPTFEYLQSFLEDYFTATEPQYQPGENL
Homeodomain-interacting protein kinase 1 (Homo sapiens), sequence (Q86Z02 whole entry, looked up): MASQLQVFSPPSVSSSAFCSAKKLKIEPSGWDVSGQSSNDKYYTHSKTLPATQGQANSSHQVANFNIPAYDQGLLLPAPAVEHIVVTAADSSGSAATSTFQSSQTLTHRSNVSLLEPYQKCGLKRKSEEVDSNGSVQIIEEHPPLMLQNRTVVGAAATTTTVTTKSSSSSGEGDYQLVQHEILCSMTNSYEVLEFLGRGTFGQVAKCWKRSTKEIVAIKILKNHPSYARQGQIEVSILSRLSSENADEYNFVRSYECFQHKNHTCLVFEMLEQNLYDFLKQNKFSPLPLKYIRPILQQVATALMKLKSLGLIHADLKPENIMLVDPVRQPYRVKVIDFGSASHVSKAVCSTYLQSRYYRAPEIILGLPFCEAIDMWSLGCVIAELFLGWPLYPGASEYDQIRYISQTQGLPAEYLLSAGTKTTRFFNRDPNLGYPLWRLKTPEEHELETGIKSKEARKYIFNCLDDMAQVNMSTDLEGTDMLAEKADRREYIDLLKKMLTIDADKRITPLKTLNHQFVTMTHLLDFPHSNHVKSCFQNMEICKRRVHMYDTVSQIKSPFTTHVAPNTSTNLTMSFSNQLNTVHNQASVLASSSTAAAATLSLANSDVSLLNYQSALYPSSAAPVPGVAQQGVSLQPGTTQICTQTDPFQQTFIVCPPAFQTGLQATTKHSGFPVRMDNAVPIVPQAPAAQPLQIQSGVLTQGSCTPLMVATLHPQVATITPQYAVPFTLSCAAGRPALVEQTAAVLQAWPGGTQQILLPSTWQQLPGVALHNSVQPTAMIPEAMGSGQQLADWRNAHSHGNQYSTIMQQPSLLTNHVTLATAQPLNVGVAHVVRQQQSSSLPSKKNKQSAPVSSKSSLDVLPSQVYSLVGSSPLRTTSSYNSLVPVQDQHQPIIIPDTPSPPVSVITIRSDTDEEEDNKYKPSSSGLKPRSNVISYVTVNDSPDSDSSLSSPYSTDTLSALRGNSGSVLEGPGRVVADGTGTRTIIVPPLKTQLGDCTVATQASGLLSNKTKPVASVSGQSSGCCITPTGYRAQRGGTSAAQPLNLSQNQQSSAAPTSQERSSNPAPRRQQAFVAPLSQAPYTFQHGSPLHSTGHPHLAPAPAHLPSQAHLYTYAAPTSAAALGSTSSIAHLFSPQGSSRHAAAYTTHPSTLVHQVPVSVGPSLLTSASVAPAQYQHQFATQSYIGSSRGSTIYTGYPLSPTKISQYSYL
G protein-coupled receptor kinase 5 (Homo sapiens), sequence (P34947 whole entry, looked up): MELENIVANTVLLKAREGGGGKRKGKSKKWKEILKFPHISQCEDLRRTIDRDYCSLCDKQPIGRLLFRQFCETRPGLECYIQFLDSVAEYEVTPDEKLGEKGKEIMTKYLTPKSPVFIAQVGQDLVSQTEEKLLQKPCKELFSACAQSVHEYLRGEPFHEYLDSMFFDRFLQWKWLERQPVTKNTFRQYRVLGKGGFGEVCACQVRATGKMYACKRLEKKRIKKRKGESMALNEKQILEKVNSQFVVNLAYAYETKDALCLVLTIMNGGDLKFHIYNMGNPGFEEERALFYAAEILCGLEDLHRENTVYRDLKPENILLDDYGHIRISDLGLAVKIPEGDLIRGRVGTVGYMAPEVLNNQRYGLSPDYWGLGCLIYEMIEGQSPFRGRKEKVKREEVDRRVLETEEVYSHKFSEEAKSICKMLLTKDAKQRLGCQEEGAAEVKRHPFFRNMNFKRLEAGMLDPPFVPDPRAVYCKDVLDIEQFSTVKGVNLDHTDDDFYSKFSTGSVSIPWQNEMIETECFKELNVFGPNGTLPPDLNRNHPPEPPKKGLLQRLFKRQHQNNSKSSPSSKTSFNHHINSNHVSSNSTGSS
Glycogen synthase kinase-3 beta (Homo sapiens), sequence (P49841 whole entry, looked up): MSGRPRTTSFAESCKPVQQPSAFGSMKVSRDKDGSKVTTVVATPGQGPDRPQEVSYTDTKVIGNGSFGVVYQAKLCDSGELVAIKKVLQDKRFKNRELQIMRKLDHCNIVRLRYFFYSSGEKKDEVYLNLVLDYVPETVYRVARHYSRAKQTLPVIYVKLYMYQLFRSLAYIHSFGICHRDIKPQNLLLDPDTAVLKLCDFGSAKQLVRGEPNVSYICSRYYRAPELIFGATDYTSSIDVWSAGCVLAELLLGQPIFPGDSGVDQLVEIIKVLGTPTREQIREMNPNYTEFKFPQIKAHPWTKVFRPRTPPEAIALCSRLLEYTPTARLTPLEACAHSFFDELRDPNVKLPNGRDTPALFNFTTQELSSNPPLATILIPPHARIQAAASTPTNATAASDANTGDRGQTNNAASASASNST
G protein-coupled receptor kinase 6 (Homo sapiens), sequence (P43250 whole entry, looked up): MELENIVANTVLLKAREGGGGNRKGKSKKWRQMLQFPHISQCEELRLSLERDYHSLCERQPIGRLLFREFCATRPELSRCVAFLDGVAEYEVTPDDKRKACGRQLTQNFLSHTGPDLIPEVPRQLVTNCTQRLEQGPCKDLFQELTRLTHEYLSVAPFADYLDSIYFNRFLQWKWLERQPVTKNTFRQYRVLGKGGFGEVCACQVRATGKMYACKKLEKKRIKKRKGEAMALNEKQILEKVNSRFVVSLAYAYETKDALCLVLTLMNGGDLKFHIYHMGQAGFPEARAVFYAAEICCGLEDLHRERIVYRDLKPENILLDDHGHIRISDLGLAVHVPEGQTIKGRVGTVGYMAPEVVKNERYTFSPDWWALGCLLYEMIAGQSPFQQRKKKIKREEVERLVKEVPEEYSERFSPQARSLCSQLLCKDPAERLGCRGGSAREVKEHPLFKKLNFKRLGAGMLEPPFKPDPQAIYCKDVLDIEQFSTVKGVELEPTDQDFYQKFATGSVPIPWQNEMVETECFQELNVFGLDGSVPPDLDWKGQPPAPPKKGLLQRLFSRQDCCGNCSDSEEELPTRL

Regarding `COc1ccc2c(c1)/C(=C/c1cnc[nH]1)C(=O)N2`, the residual activity in assay [1] turned out to be 41%; in [2], 14%; in [3], 67%; in assay [4], 25%; in assay [5], 23%; in assay [6], 3%. In addition, the residual activity in assay [7] came out at 76%; in assay [8], 42%; in assay [9], 42%; in [10], 4%; in [11], 52%.
With `COc1ccc2c(c[n+](C)c3c4cc5c(cc4ccc23)OCO5)c1OC`, the residual activity in assay [12] stood at 62%; in assay [1], 87%; in assay [2], 74%; in assay [3], 92%; in assay [4], 63%; in assay [6] it was 72%. Besides, the residual activity in assay [13] stood at 82%; in assay [14] it was 96%; in [7], 93%; in assay [15], 99%; in assay [8], 91%; in assay [16], 126%. Besides, the residual activity is 97% in [9] and 83% in assay [10].
On to `O=C1NC(=O)c2c1c1c3ccccc3[nH]c1c1[nH]c3cc(Br)ccc3c21`, for which the residual activity in [17] and in [14] was 102% throughout.
Regarding `CC(C)[C@H](CO)Nc1nc(Nc2cccc(Cl)c2)c2ncn(C(C)C)c2n1`, the residual activity in assay [12] is 3%; in assay [1], 70%; in [2], 34%; in [3], 4%; in [4], -1%; in assay [5], 75%. Further, the residual activity in assay [6] was determined as 23%; in [17], 97%; in [13] it was 82%; in [15], 95%; in assay [8], 44%; in assay [9], 134%. The residual activity in assay [10] is 57%; in assay [18] it was 97%; in assay [11], 49%; in assay [19] it was 88%.
Regarding `Nc1nc(Nc2ccc(S(N)(=O)=O)cc2)nn1C(=S)Nc1c(F)cccc1F`, in [17], the residual activity was found to be 77%.
As to `COC(=O)[C@@]1(O)C[C@H]2O[C@]1(C)n1c3ccccc3c3c4c(c5c6ccccc6n2c5c31)C(=O)NC4`, the residual activity in assay [12] is 1%; in assay [1], 2%; in [2], 1%; in assay [3], 4%; in assay [4], 0%; in assay [5], 0%. Besides, the residual activity was found to be 1% in assay [6]; 40% in assay [17]; 5% in assay [13]; 36% in assay [14]; 5% in assay [7]; 4% in assay [15]. Besides, the residual activity in assay [8] was 4%; in assay [16], 14%; in [20] it was 3%; in assay [9] it was 29%; in assay [10], 10%; in assay [18] it was 78%. Also, the values for the residual activity in [11] and in assay [19] were 15% and 22%, respectively.
On to `COc1cc2ncnc(Nc3cccc(Cl)c3)c2cc1OC`, for which the residual activity in assay [17] stood at 108%.
Take `O=C1NC(=O)c2c1c1c3ccccc3n3c1c1c2c2ccccc2n1C1CCC3O1`: the residual activity in [12] was 2%; in assay [1] it was 30%; in [2], 26%; in assay [3], 81%; in assay [4], 75%; in [5], 20%. The residual activity was found to be 10% in assay [6]; 15% in assay [16]; 3% in assay [20]; 40% in assay [9]; 23% in assay [10]; 42% in [19].
On to `O=c1[nH]c2ccccc2n1C1CCN(Cc2ccc(-c3nc4cc5[nH]cnc5cc4nc3-c3ccccc3)cc2)CC1`, for which the residual activity in [12] was found to be 59%; in assay [1], 55%; in [2] it was 51%; in assay [3], 95%; in assay [4] it was 72%; in assay [5], 101%. For the same compound, the residual activity in assay [6] was 80%; in assay [17], 103%; in assay [13] it was 85%; in [14], 100%; in assay [7], 94%; in assay [15], 110%. The residual activity in assay [8] was 94%; in assay [16] it was 112%; in assay [20] it was 123%; in assay [9], 108%; in assay [10], 106%; in [18], 101%. In addition, the residual activity in assay [11] and in assay [19] was 98% throughout.
For `c1cc(-c2cnn3cc(-c4ccc(OCCN5CCCCC5)cc4)cnc23)ccn1`, the residual activity was 0% in assay [12]; 3% in [1]; 1% in assay [2]; 11% in assay [3]; 1% in [4]; 10% in assay [5]. Also, the residual activity came out at 1% in [6]; 101% in assay [14]; 100% in assay [16]; 76% in [20]; 85% in [18]; 34% in assay [11]. In assay [19], the residual activity came to 62%.
As for `CCCCc1c(-c2ccc(OC)cc2)[nH]c2nccnc12`, the residual activity in [17] worked out at 88%.
Consider `COc1cc(OC)c(/C=C2\C(=O)Nc3ccccc32)c(OC)c1`, for which the residual activity in assay [12] was found to be 74%; in [1] it was 87%; in [2], 69%; in assay [3], 70%; in [4], 68%; in assay [5] it was 95%. In addition, the residual activity in assay [6] worked out at 86%; in assay [17], 101%; in assay [13], 99%; in assay [14], 89%; in assay [7] it was 91%; in [15] it was 95%. For the same compound, the residual activity in assay [8] is 84%; in assay [16] it was 105%; in assay [20] it was 95%; in assay [9], 132%; in assay [10] it was 106%; in [18], 102%. In addition, the results for the residual activity in [11] and in [19] were 98% and 104%, respectively.
Turning to `Nc1nc(Nc2ccc(S(N)(=O)=O)cc2)nn1C(=O)c1c(F)cccc1F`, the residual activity in assay [17] was 78%.
For `COc1cc2ncnc(Nc3ccc(OCc4ccccc4)cc3)c2cc1OC`, the residual activity is 2% in assay [12]; 20% in [1]; 11% in [2]; 79% in [3]; 64% in assay [4]; 101% in assay [5]. The residual activity came out at 85% in assay [6]; 101% in assay [17]; 97% in [13]; 98% in [14]; 97% in assay [7]; 105% in assay [15]. The residual activity in assay [8] was determined as 99%; in assay [16], 100%; in assay [20], 160%; in assay [9] it was 104%; in [10] it was 119%; in assay [18] it was 102%. Also, the residual activity in assay [11] worked out at 105%; in assay [19], 104%.
In the case of `O=C1Cc2c([nH]c3ccc(Br)cc23)-c2ccccc2N1`, the residual activity in assay [17] amounted to 95%.
Consider `CCn1cnc2c(Nc3cccc(Cl)c3)nc(N[C@@H]3CCCC[C@@H]3N)nc21`, for which the residual activity in [12] is 2%; in assay [1] it was 54%; in assay [2], 11%; in [3], 8%; in assay [4], 0%; in assay [5], 43%. Further, the residual activity worked out at 7% in assay [6]; 96% in assay [17]; 66% in assay [13]; 91% in assay [14]; 68% in assay [7]; 74% in assay [15]. Besides, the residual activity in assay [8] was 24%; in assay [16], 123%; in assay [20] it was 119%; in [9], 132%; in assay [10], 136%; in [11], 81%. Moreover, the residual activity in [19] amounted to 85%.
For the compound `O=C(Nc1nc2ccccc2n1CCN1CCOCC1)c1cccc([N+](=O)[O-])c1`, the residual activity in assay [17] amounted to 107%.
Consider `CC(C)(C)n1nc(Cc2cccc3ccccc23)c2c(N)ncnc21`, for which, in assay [17], the residual activity was 108%.
